According to PubChem BioAssay:

Assay: basal RPMI8226 viability, no added stimulus, profiling panel, cell-based, calcein-AM fluorescence, 48 h, PK04 Diversity Set (AID 1166);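 also: cells grown under basal conditions without added stimulus; test concentration not given here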
Conditions: RPMI8226 myeloma viability, higher = more signal

| SMILES | z-score |
| --- | --- |
| COc1cc(Cc2cc3c(c(-c4ccccc4)n2)[Si](C(C)C)(C(C)C)OC3)cc(OC)c1OC | -0.189 |
| COCCOC(=O)N1C(=O)[C@@]2(c3cc(C#CCC(C(=O)OC)C(=O)OC)ccc31)[C@H](C(N)=O)[C@H]1C(=O)O[C@H](c3ccccc3)[C@H](c3ccccc3)N1[C@@H]2c1ccccc1OCCO | -3.48 |
| C[C@@]1([C@@H](NS(=O)(=O)c2cccc3cccnc23)c2ccc(-c3ccccc3)cc2)C[C@H]1C1CCCCC1 | -1.08 |
| C=C(C(=O)CC[C@@H](OC(=O)c1ccccc1-c1ccccc1C(=O)O)c1ccc(CO)o1)C(C)C | -0.951 |
| CCOC(=O)C1=CCC(c2cccn2C(=O)OC(C)(C)C)N(S(=O)(=O)c2ccc(C)cc2)C1 (stereo unspecified) | -3.67 |
| O=C1N(Cc2ccccc2)c2ccccc2C[C@@]12N=C(c1ccc(OCCCO)cc1)O[C@H]2c1ccccc1 | -4.24 |
| Cc1ccc(S[C@]2(C(=O)NC3CC3)CC(=O)N(C3Cc4ccccc4C3)[C@@H]2c2ccc(CO)cc2I)cc1 | -1.9 |
| CCc1cccc(NC(=O)O[C@H]2[C@H](OC(=O)Nc3ccccc3-c3ccccc3)[C@H](OC(=O)Nc3ccccc3-c3ccccc3)[C@@H](OC)O[C@@H]2CO)c1 | -0.201 |
| CC(C)C[C@H]1NC(=O)CNC(=O)[C@@]23C(=O)N[C@@H](Cc4ccccc4)C2[C@H](C)[C@@]2(C)O[C@H]2C3/C=C/C/C=C\CNC1=O (stereo partly specified) | -0.0815 |
| C=C(/C=C\CNS(=O)(=O)c1ccc(C)cc1)[C@H](O)[C@H]1CCCN1S(=O)(=O)c1ccccc1[N+](=O)[O-] | -1.51 |
| C[C@]1(C(=O)O)c2ccccc2C(=O)N(Cc2cc(C(F)(F)F)cc(C(F)(F)F)c2)[C@H]1c1ccc(CO)cc1 | -0.329 |
| COC(=O)C(CC#Cc1ccc2c(c1)[C@]1(C(=O)N2)[C@H](c2ccc(OCCO)cc2)N2[C@H](c3ccccc3)[C@H](c3ccccc3)OC(=O)[C@H]2[C@@H]1C(N)=O)C(=O)OC | -1.68 |
| CN1C(=O)C2C=CC(C(O)c3ccc(I)cc3)N(N(c3ccccc3)c3ccccc3)C2C1=O (stereo unspecified) | -0.726 |
| COc1ccc([Si](C)(C)[C@@H]2[C@@H](CC(=O)N(CCO)Cc3ccccc3)O[C@]3(C(=O)N(Cc4cccc(I)c4)c4ccccc43)[C@H]2C)cc1 | -4.25 |
| COc1ccc([Si](C)(C)[C@H]2[C@H](CC(=O)N3CCC[C@H]3CO)O[C@@]3(C(=O)N(Cc4cccc(N5CCCCC5=O)c4)c4ccccc43)[C@@H]2C)cc1 | -3.15 |
| O=C1C2C=CC(C(O)C3CCCCC3)N(Nc3ccccc3F)C2C(=O)N1c1ccccc1 (stereo unspecified) | -0.925 |
| C=C(COC)/C(=C/C[C@@H](OC(C)=O)c1cccc(OCCO)c1)c1cnc2ccccc2c1 | -0.461 |
| COC(=O)C1=CC(c2ccc(CO)cc2)=CC(C2CC2)N(Cc2cc3c(cc2Br)OCO3)C=C1C(=O)OC (stereo unspecified) | -2.39 |

| SMILES | z-score |
| --- | --- |
| O=C/C=C/c1ccc(-c2ccccc2)cc1 | -4.15 |
| COc1ccc(C(O)C2C=CC3C(=O)N(C)C(=O)C3N2Nc2ccccc2)cc1 (stereo unspecified) | -0.301 |
| COCCOC(=O)N1C(=O)[C@@]2(c3cc(C#CCNC(N)=O)ccc31)[C@H](c1ccccc1OCCO)N1[C@H](c3ccccc3)[C@H](c3ccccc3)OC(=O)[C@H]1[C@@H]2C(=O)N1CCCCCCC1 | 0.56 |
| CC1C2C(CCCO)=CC(C3C(=O)N(C(N)=O)C(=O)C23)N1Cc1cccc(OC(F)(F)F)c1 (stereo unspecified) | 0.244 |
| CCCC=C(CCC)[C@@H](NC(=O)c1ccc(C(=O)OC)cc1)c1ccc(C(=O)OC)cc1 | -1.59 |
| COc1ccc(C#Cc2ccc3c(c2)[C@]2(C(=O)N3)[C@H](c3ccccc3OCCO)N3[C@H](c4ccccc4)[C@H](c4ccccc4)OC(=O)[C@H]3[C@@H]2C(=O)NC[C@H](O)c2ccccc2)cc1 | -4.12 |
| C=C(C(=O)CC[C@@H](OC(=O)c1ccccc1-c1ccccc1C(=O)O)c1cccc(OCCO)c1)C(C)C | -0.637 |
| C[C@]1(C(=O)NC2CC2)c2ccccc2C(=O)N(Cc2cc(F)cc(C(F)(F)F)c2)[C@H]1c1ccc(CO)cc1 | -0.237 |
| C=C(COC)C(=O)CC[C@H](OC(C)=O)c1ccccc1OCCO | -1.97 |
| CCOC(=O)C[C@H]1[C@H](OC(=O)Cc2ccc3c(c2)OCO3)[C@@H](NC(=O)CC(C)C)c2cc(OCCCO)ccc2N1C(=O)c1ccc2ccccc2n1 | -0.577 |
| O=C1C[C@@](C(=O)NCC(F)(F)F)(c2ccc([N+](=O)[O-])cc2)[C@@H](c2ccc(CO)cc2I)N1CC12CC3CC(CC(C3)C1)C2 | -4.03 |
| COc1cc(CO)cc(I)c1O[C@H]1C=C(C(=O)NCCO)C[C@@H](N(CCN2CCOCC2)C(=O)C2CCCO2)[C@@H]1O (stereo partly specified) | -0.984 |
| O=C1C2C=CC(C(O)C(c3ccccc3)c3ccccc3)N(Nc3ccccc3F)C2C(=O)N1c1ccccc1 (stereo unspecified) | -0.0284 |
| COC(=O)C[C@H]1O[C@]2(C(=O)N(C)c3ccccc32)[C@@H](C)[C@@H]1[Si](C)(C)c1ccccc1 | -0.0598 |
| CC(C)(C)OC(=O)CC[C@]1(C(=O)N2CCOCC2)COC(c2ccc(OCCCO)cc2)=N1 | -0.785 |
| C=C(CC1([C@@H](NP(=O)(c2ccccc2)c2ccccc2)[C@H]2C[C@@H]2CCCC)CC1)c1cccc(OC)c1 | -4.72 |
| COc1ccc(C(=O)Nc2cccc(CN3C(=O)[C@]4(O[C@H](CC(=O)N(CCO)Cc5ccccc5)[C@@H]([Si](C)(C)c5ccc(OC)cc5)[C@@H]4C)c4ccccc43)c2)cc1 | -3.92 |
| CC[C@@H](O[Si](C#C[Si](C(C)C)(C(C)C)C(C)C)(C(C)C)C(C)C)c1cn([C@H](CO)Cc2ccccc2)nn1 | 0.944 |
